# From PubChem
# Hits are enriched below; roughly 9.6% of the tested compounds scored in any of these assays.
# PostGolgi ctrl: yeast control strain growth, post-Golgi counter-screen | 5% of 98,000 active | efflux-deficient yeast background strain, growth absorbance A615, 16 h | AID 738 | inhibition, % at 10 µM
# DAT uptake mod: modulates human dopamine transporter uptake under cocaine | Q01959 | LLC-PK1 hDAT cells, [14C]-dopamine uptake with cocaine IC80; actives deviate in either direction | B-score at 10 µM | 1.3% of 110,000 active | AID 449768;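 active = Z score or B-score, a plate-position-corrected score, falls beyond the plate's 99.7% confidence bounds, in either direction; inactive = both scores lie inside the 99.7% bounds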;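 note: scored against the spread of the other compound wells on the same plate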
# PostGolgi yeast: growth inhibition of a yeast mutant, post-Golgi transport screen; post-Golgi transport phenotypic cell assay; inhibition, % at 10 µM; 0.9% of 98,000 active; AID 739;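 note: yeast cells grown in 1536-well plates; yeast grown about 18 h at 30C before absorbance read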
# Cav32 inh: human Cav3.2 channel inhibition, primary screen | 4% of 100,000 active | Cav3.2-expressing cells, Fluo-4 calcium fluorescence FDSS; hits give low values | B-score at 10 µM;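 active = single-dose well whose peak fluorescence ratio is a statistical outlier from its plate by either plate-standardised score or position-corrected B-score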
# PLAP act: human PLAP activation | activation fold at 20 µM | 1.2% of 96,000 active | purified PLAP enzyme, luminescent substrate read-out; hits give high values | P05187; in the data active = activation fold above about 2
# * = called active by the depositor; / = no result given. Cut-off read from the data, not from the text of the source, unless noted: active = inhibition above about 30%; inactive = the rest.
SMILES,PostGolgi ctrl,DAT uptake mod,PostGolgi yeast,Cav32 inh,PLAP act
CCOc1ccc(S(=O)(=O)NC(C)(C)C)cc1-c1nc2c(C(C)(C)C)nn(C)c2c(=O)[nH]1,7,-2.2,7,0.24,1.8
CN1CCN(Cc2cc(COCc3ccccc3)c3cccnc3c2O)CC1,29,0.49,-12,-0.53,2.2*
CCCCSc1nc(SCC(=O)NCc2ccco2)c2c3c(sc2n1)COC(C)(CC)C3 (stereo not given),-11,0.22,0,-5.5*,1.2
COc1ccc(/C=N/NC(=O)c2cccc([N+](=O)[O-])c2)cc1OS(=O)(=O)c1ccccc1,12,0.035,4,-1.9,0.9
Cc1ccc(S(=O)(=O)N2CCC(C(=O)NCCc3ccccc3)CC2)cc1,5,0.23,3,0.51,0.8
OC(CC1CC12c1ccccc1-c1ncccc12)(c1ccccc1)c1ccccc1 (stereo not given),45*,0.051,0,-2.3,1.5
CN(C)c1ccc(C=Nc2ccc(N(C)C)cc2)cc1,/,0.12,/,0.45,/
COc1ccc(Nc2cc(C)nc3nc(C)nn23)c(OC)c1,/,-1.2,/,-2,/
CCCc1nc(SCC(=O)N2CCC(Cc3ccccc3)CC2)c2c(=O)n(C)c(=O)n(C)c2n1,38*,2.2,22,0.74,1.4
O=C(CNS(=O)(=O)c1ccc(Br)s1)N1CCCC1,7,0.68,4,-0.79,1.2
CCn1c(SCC(=O)OC)nc2sc3c(c2c1=O)CCC3,17,-0.23,4,-0.95,1.3
COc1ccc(Cc2nc(C(=O)NCc3ccccc3OC)cs2)cc1,35*,0.45,1,-6.7*,1.1
COc1ccc2c(=O)c3c(=O)n(Cc4ccco4)c(C(C)C)nc3oc2c1,/,0.094,/,0.82,/
CCc1cc2c(=O)c(-c3ccc4c(c3)OCCO4)coc2cc1OC(=O)c1ccco1,0,1.4,-22,-0.0099,1.1
O=C(CSc1nnc(-c2ccccn2)n1Cc1ccco1)c1ccc(Cl)cc1,20,-0.28,9,-5*,1.6
O=C1[C@H]2CCCC[C@H]2C(=O)N1CCCCN1CCN(c2nsc3ccccc23)CC1,/,-0.8,/,/,/
Cc1ccccc1NC(=S)NC1CC2CCC(C1)N2Cc1ccco1 (stereo not given),5,0.39,0,0.087,1.1
Cc1ccccc1Nc1nc(-c2sc(NC(=O)c3ccc([N+](=O)[O-])cc3)nc2C)cs1,16,0.81,-8,-0.34,1.2
Cc1ccc(C(=O)C(OC(=O)CN2C(=O)c3ccccc3C2=O)c2ccccc2)cc1 (stereo not given),14,1.1,-1,-5.9*,1
O=C(C1=C[C@H](c2ccccc2)C[C@H](OCc2ccc(CO)cc2)O1)N1CCOCC1,/,/,/,0.19,/
CCN(CC(=O)NC(c1ccccc1)c1ccccc1)Cc1nc2ccccc2c(=O)[nH]1,6,0.28,-8,-3.9,/
CC12CC(c3ccccc3O1)N(C(=O)c1ccco1)C(=S)N2c1ccc(F)cc1 (stereo not given),23,-1.5,-7,-2.6,1
Cc1ccccc1Cc1c(C)nc2c(C(=O)NCc3ccc4c(c3)OCO4)cnn2c1C,20,-0.44,-2,-0.19,0.9
O=C(OCC#CCSc1nnc(-c2cccc3ccccc23)o1)c1cccs1,-3,-0.42,-7,-4.7*,0.8
Cc1ccc(NC(=O)CSC(N)=O)cc1Cl,5,-0.31,7,-6.3*,0.7
SMILES,PostGolgi ctrl,DAT uptake mod,PostGolgi yeast,Cav32 inh,PLAP act
Cc1nn(C(C)C(=O)NNC(=S)Nc2ccc(F)cc2)c(C)c1[N+](=O)[O-] (stereo not given),1,-0.56,1,-0.84,/
CCOC(=O)C(C)Sc1nnc(-c2ccccc2O)n1-c1ccc(C)cc1 (stereo not given),11,-0.065,7,-4.6,1.3
O=C(CSc1nc2cc(Cl)ccc2s1)N1CCCc2ccccc21,13,0.41,-1,-1.1,1.1
COc1ccc(O)c(/C=N/Nc2nc(Nc3ccccc3)nc(-n3nc(C)cc3C)n2)c1,14,-0.51,7,-4.4*,1.2
Cc1nn(-c2ccccc2)c(C)c1/C=N/NC(=O)c1cc(-c2ccc(Br)s2)[nH]n1,64*,2.3,6,-3,0.9
CN(CC(=O)N1CCN(c2ccc(F)cc2)CC1)S(=O)(=O)c1ccc(F)cc1,17,0.46,-2,-0.55,1.1
CCC1CCCCN1S(=O)(=O)c1ccc(C(=O)Nc2nnc(-c3cccs3)o2)cc1 (stereo not given),2,-0.22,20,-8.5*,/
O=C(Nc1ccccc1)C1=C(O)CC(c2ccco2)CC1=Nc1ccccc1 (stereo not given),31*,-0.26,69*,0.94,0.9
COC(=O)c1nn(-c2ccc3c(c2)OCO3)cc1O,37*,0.14,4,-0.048,1
CCn1c(C)nc2cc(C(=O)OC(C(F)(F)C(F)F)C(F)(F)C(F)F)ccc21,27,-0.21,0,/,1.4
O=C(Nc1nc2ccccc2n1CCN1CCCCC1)C1CCCCC1,8,-0.72,9,-0.0083,1.6
CC(NC(=O)c1ccccc1NC(=O)CSc1nnnn1C)c1ccccc1 (stereo not given),33*,0.21,20,1.2,0.9
Cc1nn(C(C)(C)C)c(OC(=O)c2ccco2)c1Sc1ccccc1,36*,0.74,4,-1,1
O=C(Nc1ccc(-c2nc3ccccc3[nH]2)cc1)C1CCCO1 (stereo not given),8,0.059,-2,0.031,1.1
CC(C)=C1C2CCC1C1C(=O)N(NC(=O)COc3ccc(Cl)c(C)c3)C(=O)C21 (stereo not given),12,-0.6,1,-5.3*,1.2
Cc1ccc(CO/N=C\Cc2snc(Sc3ncc(C(F)(F)F)cc3Cl)c2C#N)cc1,15,-0.61,-5,-1.8,0.8
O=C(N(Cc1ccccc1)c1ccccn1)C12CC3CC(CC(C3)C1)C2,22,0.95,7,-3.6*,1
CCCCn1c(=O)n(CC(=O)Nc2ccc(OC)c(Cl)c2)c(=O)c2c1nc(CO)n2CCC,2,0.64,1,-5.5*,0.9
CCOC(=O)c1c(N)sc(C(O)(C(F)(F)F)C(F)(F)F)c1-c1ccc(OC)cc1OC,21,1.9,3,-4.9*,1.3
O=C(N/N=C/c1ccccn1)c1ccc(Br)o1,5,-0.88,0,-0.66,2.4*
COc1ccc(-n2c(Cc3cccn3C)nnc2SCC(=O)NCc2ccco2)cc1,8,-0.24,5,-0.74,1.3
c1ccc(CN2CCN(C(c3ccccc3)c3nnnn3Cc3ccccc3)CC2)cc1 (stereo not given),/,-0.066,/,-0.29,/
O=C(NC1CCCCCC1)c1ccc(CN2CCOCC2)cc1,15,/,22,/,0.9
Brc1ccc(-c2nc(N/N=C/c3cccnc3)c3ccccc3n2)cc1,11,1.8,2,0.52,1.7
CCCCn1c(-c2ccc([N+](=O)[O-])cc2)n[nH]c1=S,0,-0.5,-3,2,1
SMILES,PostGolgi ctrl,DAT uptake mod,PostGolgi yeast,Cav32 inh,PLAP act
CC(C)c1ccc(-c2nc(N3CCOCC3)[nH]c(=O)c2C#N)cc1,22,-0.033,0,-0.1,1.1
COc1ccc(-c2noc(C)c2-c2ccc3ccccc3n2)c(O)c1,49*,-0.071,1,-2.7,1.2
CCN(CC(O)Cn1c2ccccc2c2ccccc21)S(=O)(=O)c1ccc(F)cc1 (stereo not given),50*,0.17,4,-0.93,1.5
O=C(CSc1nnc(COc2ccccc2)n1-c1ccccc1)c1cccs1,41*,0.98,-2,-6.9*,0.9
Clc1ccc(OCCCNCc2ccccc2)c(Br)c1,31*,2.3,-37,-0.07,1.5
Cc1c(C(=O)NCc2ccc3c(c2)OCO3)oc2ccc(S(=O)(=O)N3CCC(C)CC3)cc12,-5,1.1,-9,-4.8*,/
